Bioassay records: PubChem BioAssay, National Center for Advancing Translational Sciences (NCATS)
The sample as a whole holds a higher share of hits than the screen did.
LmPK inh: qHTS Assay for Inhibitors of Leishmania Mexicana Pyruvate Kinase (LmPK); Potency, µM (top dose mostly 57.5 µM), for the others: top-dose activity change, negative = inhibition, hits mostly inhibitors; Q27686; purified LmPK, Kinase-Glo ATP luminescence, 1 h; 290,000 tested, 0.37% active; also: potency is read from the fitted curve at half-maximal effect; % is scaled to controls: 0 for no effect and ±100 for the full control effect
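Purified LmPK (0.1 nM) converted ADP (0.1 mM) to ATP with PEP (0.5 mM) in imidazole buffer pH 7.2 with KCl and MgCl2, 1 h at room temperature. ATP was read by Kinase-Glo luminescence; data normalized to uninhibited and no-enzyme controls.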
Cycloheximide cs: Cycloheximide Counterscreen for Small Molecule Inhibitors of Shiga Toxin | max response, % | 300,000 tested, 12% active | cell reporter, cycloheximide protein synthesis inhibition counterscreen; in the data active = max response mostly above about 13%, no sharp cut-off; inactive = mostly below about 14%; also: read at 38.3 µM for the half of the compounds with a filed dose; 0% is about no effect
Shiga inhibitor: A qHTS for Small Molecule Inhibitors of Shiga Toxin | Vero cells, Shiga toxin protein synthesis inhibition reporter | inhibition, % at 38.7 µM | 290,000 tested, 9.2% active | AID 2315, 2010; in the data active = inhibition mostly above about 28%, no sharp cut-off; inactive = mostly below about 43%; also: 0% is about no effect
Sm TGR block: qHTS Assay for the Inhibitors of Schistosoma Mansoni Peroxiredoxins; 360,000 tested, 3% active; Potency, µM (doses to about 114 µM), for the others: at the highest dose activity change, negative = inhibition, usual class: inhibitors; purified TGR, DTNB reduction, TNB absorbance 405 nm; Schistosoma mansoni thioredoxin glutathione reductase (TGR), Q962Y6; also: potency is read from the fitted curve at half-maximal effect; % is scaled to controls: 0 for no effect and ±100 for the full control effect; nearly all actives have a fitted effect of over 60% in size
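TGR 20 nM + NADPH 100 uM (dispensed conc.), cpd preinc 15 min RT; start with NADPH (500 uM addition) then DTNB (15 mM addition). Kinetic TNB absorbance, 405 nm filter. Four-parameter Hill fit across titration.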
TbPYK inhibitor: qHTS of Trypanosoma Brucei Inhibitors | 410,000 tested, 0.12% active | Potency, µM (series often up to 76.8 µM), for the others: at the top dose activity, negative = inhibition, hits mostly inhibitors | pyruvate kinase (Trypanosoma brucei), Q57TT1 | TbPYK enzyme, Kinase-Glo Plus ATP luminescence, 45 min; also: potency is read from the fitted curve at half-maximal effect; % is scaled to controls: 0 for no effect and ±100 for the full control effect; nearly all actives have a fitted effect of over 50% in size
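Readout: single end-point luminescence (Kinase-Glo Plus, 10 min). Reaction conditions were TbPYK/substrate plus 130 uM ADP, 45 min at RT, pH 7.2 TEA buffer. No-enzyme wells served as controls, and data were normalized before concentration-response fitting.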
Giardia FBPA inh: qHTS Assay for Inhibitors of Fructose-1,6-bisphosphate Aldolase from Giardia Lamblia; 290,000 tested, 0.71% active; Potency, µM (titrated, usually from 59.6 µM), inactives show at the top dose activity, negative = inhibition, hits mostly inhibitors; purified Giardia FBPA; A8B2U2; also: potency is read from the fitted curve at half-maximal effect; % is scaled to controls: 0 for no effect and ±100 for the full control effect; nearly all actives have a fitted effect of over 55% in size
Target sequence (A8B2U2 whole entry, looked up): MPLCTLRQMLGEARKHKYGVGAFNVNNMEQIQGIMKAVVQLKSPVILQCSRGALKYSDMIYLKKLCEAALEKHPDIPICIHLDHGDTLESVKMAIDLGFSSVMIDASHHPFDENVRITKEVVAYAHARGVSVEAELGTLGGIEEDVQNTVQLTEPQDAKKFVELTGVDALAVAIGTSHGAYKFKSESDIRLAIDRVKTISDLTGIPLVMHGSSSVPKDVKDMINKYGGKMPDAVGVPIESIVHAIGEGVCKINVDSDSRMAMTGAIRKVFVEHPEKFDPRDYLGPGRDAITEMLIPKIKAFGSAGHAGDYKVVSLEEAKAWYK
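40 nM FBPA preincubated 10 min at RT with compound (up to 57.5 uM final), then substrate plus GAPDH/TPI/NAD/arsenate coupling and diaphorase/resazurin added. Fluorescence read after 20 min at RT, 525/598 nm.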
* hit, by the source's call; ? = inconclusive; / = no result shown; ! = not active in a repeat; [ ] = remark or other dose. Unless noted, calls follow the shape of the dose curve; as a rule, active = well fitted curve in the direction sought with a large enough effect; inconclusive = small, poorly fitted or top-dose-only effect, or another doubt; inactive = no such curve, though single readings can be large; an effect the other way counts as inactive or inconclusive.

SMILES | LmPK inh | Cycloheximide cs | Shiga inhibitor | Sm TGR block | TbPYK inhibitor | Giardia FBPA inh
O=C(CN1C(=O)CCC1=O)Nc1nc(-c2ccc3ccccc3c2)cs1 | 1% | 40* | 96* | -5% | -3% | -7%
COc1ccc(-c2nsc(NC(=O)COc3ccc(C)c(C)c3)n2)cc1 | / | / | / | 2% | 1% | /
CCOC(=O)c1cccc(NC(=O)c2oc3c(c2C)-c2nn(CC)cc2CC3)c1 | / | / | / | -2% | 0% | /
COCCN1CCN(C(=O)c2ccc3oc(CCc4ccccc4)nc3c2)CC1 | -1% | 23* | 35 | -26% | 2% | /
COc1ccc(NC(=O)c2cc3ccccc3o2)cc1S(=O)(=O)N1CCCCC1 | / | / | / | / | -8% | /
Cc1ccc(Nc2nc(N)nc(CN3CCN(c4ccccc4)CC3)n2)cc1Cl | 3% | 1 | -8 | -2% | 8% | 4%
CC(C)(C)S(=O)(=O)N1Cc2cc(CO)cc(CCO)c2[C@@H]1CCO | / | / | / | / | 5% | /
CSc1c(CC(=O)Nc2ccccc2)n(C)c2ccccc12 | 3% | -2 | -11 | 13% | 2% | 18%
Cc1occc1-c1nnc(SCC(=O)NC2CCC(C)CC2)o1 (stereo not drawn) | / | / | / | -34% | -3% | /
O=C(/C=C/c1ccc([N+](=O)[O-])s1)N1CCCCC1 | 5% | 24* | 17 | 20µM* | -3% | 1%
COc1ccc(/C=C/C(=O)NC2CCCCCCC2)cc1S(=O)(=O)N1CCOCC1 | 2% | 37* | 70* | -4% | 0% | -1%
O=c1c(Cl)c(NCCO)cnn1-c1cccc(Cl)c1 | 3% | 23* | 51* | 7% | -3% | 1%
COc1ccc(CNc2ccc(C)c(C)c2)c(OC)c1OC | -5% | 24* | 33 | 2% | 3% | -7%
COc1cc(C(=O)N[C@@H](Cc2c[nH]c3ccccc23)C(=O)O)cc(OC)c1OC | 4% | 35* | 67* | -1% | 2% | -8%
O=C1CCN(Cc2ccccc2)S(=O)(=O)c2ccccc21 | 3% | -3 | 9 | 20µM* | -9% | -13%
Cc1ccc(C(=O)N2CC(C)OC(C)C2)cc1[N+](=O)[O-] (stereo not drawn) | 5% | 6 | 1 | -3% | -8% | 0%
COC(=O)N1CCC2(CCCN(C(=O)Nc3ccccc3)C2)CC1 | / | / | / | / | -6% | 5%
CCc1ccc2[nH]c(=O)c(CN(Cc3ccc(F)cc3)C(c3nnnn3CCN3CCOCC3)C(C)C)cc2c1 (stereo not drawn) | -3% | 43* | 28* | -12% | 5% | 12%
C/C(N)=C(/C#N)C(=O)COC(=O)c1ccncc1 | 8% | -2 | -25 | 0% | -1% | -8%
COCCCNC(=O)c1c(N)n(Cc2ccco2)c2nc3ccccc3nc12 | 5% | 6 | 14 | 4µM* | -9% | ?
O=C(/C=C/c1cccs1)NC(=S)NNC(=O)c1ccccc1O | 3% | 9 | -9 | -14% | -9% | -18%
COc1ccc(/C=C/C(=O)N2CCC(c3nc4ccccc4o3)CC2)cc1 | / | / | / | -6% | 0% | /
CCCCC1=CC2=C(OC(C)=O)C(=O)C(C)(OC(=O)c3ccc(Cl)nc3)C(=O)C2=CO1 (stereo not drawn) | / | / | / | / | / | -20%
COc1cccc(CNC(=O)CCC2CCCN(C3CCOCC3)C2)c1 (stereo not drawn) | 0% | -1 | -18 | 4.5µM* | -1% | 0%
CCOc1ccccc1NC(=O)Nc1ccc2c(c1)OCO2 | 4% | 37* | 38* | 0% | -4% | 0%
SMILES | LmPK inh | Cycloheximide cs | Shiga inhibitor | Sm TGR block | TbPYK inhibitor | Giardia FBPA inh
CC1CC=CC2C1C(=O)N(Cc1ccccc1)C2c1ccc(F)c(/C=C/c2ccccc2)c1 (stereo not drawn) | / | 20 | 28 | / | / | 0%
COc1ccccc1NC(=O)c1cc2cc(Br)ccc2cc1O | 0% | 24* | 85* | 7% | 6% | ?
Cc1ccc(C)c(S(=O)(=O)ON2C(=O)c3ccccc3C2=O)c1 | ? | 0 | -8 | 0.89µM* | ? | -1%
Fc1ccc(-n2c(-c3cc(C4CC4)[nH]n3)n[nH]c2=S)cc1Cl | 11µM* | -3 | 17 | 0% | ? | -18%
Cc1cc(C(=O)COc2ccc(F)cc2Br)c(C)n1C | 2% | 30* | 63 | -27% | -2% | -1%
COc1ccc(/C=C/c2ccc3ccccc3[n+]2C)cc1OC | 2% | 44* | 71* | 6% | 1% | -1%
N#Cc1c(SCC(=O)Nc2nccs2)nc2c(c1-c1ccco1)CCCC2 | 1% | 17* | 4 | 45µM* | -10% | -13%
COCCNC(=O)c1ccc2c(Cl)c3c(nc2c1)CCC3 | 4% | 46* | 77* | -1% | -4% | -2%
CCS(=O)(=O)N1Cc2ccccc2CC1C(=O)Nc1nc2c(C)cccc2s1 (stereo not drawn) | 1% | 27* | 60* | -11% | 5% | 0%
CC(C)(C)C1c2[nH]c3ccccc3c2CCN1Cc1cccc(OCCO)c1 (stereo not drawn) | -7% | 11* | 37 | -7% | -3% | 0%
CCNC(=O)[C@H]1O[C@@H](n2cnc3c(N)nc(NCCc4ccc(CCC(=O)O)cc4)nc32)[C@H](O)[C@H]1O | / | / | / | / | / | -4%
C=CCn1c(SCn2nnc3ccccc3c2=O)nnc1-c1ccc(Br)cc1 | 6% | 9 | 37 | 0% | 4% | 4%
CCOC(=O)c1ccc(NC(=O)NCc2ccc(OC)cc2)cc1 | -4% | 13 | 31 | 0% | -4% | 2%
COc1ccc(C(=O)NCCCSC)cc1OC1CCN(C(C)C)CC1 | -1% | 5 | 7 | ? | 3% | 2%
Cc1c(-c2ccccc2)n(-c2ccc(Cl)cc2)c2nc3c(c(=O)n(C)c(=O)n3C)n12 | / | / | / | 2% | 4% | /
N#C/C(=C\c1cccs1)C(=O)NCc1ccco1 | 4% | 39* | 56* | -10% | -1% | 0%
O=C(c1cccc(Cl)c1)N1CCN(Cc2ccc3c(c2)OCO3)CC1 | -12% | 8 | 5 | -7% | -1% | 6%
O=C(Nc1csc([N+](=O)[O-])c1)Nc1ccccc1Cl | -5% | 36* | 54* | -1% | -1% | -9%
Cc1sc2c(c1C)C(O)=C(C(=O)Nc1ccccc1)S(=O)(=O)N2C | 3% | 8 | -15 | 3.5µM* | -9% | -3%
CCCN1CCN(CC2=C(C(=O)OCC)C(c3ccc(Cl)cc3)NC(=O)N2)CC1 (stereo not drawn) | / | / | / | 2% | 5% | /
COC(=O)c1ccccc1OCC(=O)NC1CCCCC1 | 2% | 27* | 132* | 8% | 7% | 12%
CC(C)NC(=O)c1ccc(COc2ccc(C(C)(C)C)cc2)o1 | -2% | 95* | 160* | 0% | 2% | -21%
O=C(c1ccccc1NS(=O)(=O)c1ccc(F)cc1)N1CCOCC1 | -9% | -1 | -13 | 3% | -8% | -13%
CCCC(=O)Nc1ccc(-c2csc(-c3cccnc3)n2)cc1 | 3% | 11 | 44 | -1% | -4% | 16%
O=C(NCc1ccccc1F)Nc1ccc([N+](=O)[O-])cc1 | 7% | 18 | 35* | 9% | 1% | -2%
CCOC(=O)c1[nH]c(=O)[nH]c1CSc1ccccn1 | 7% | -4 | -19 | 14µM* | -6% | -1%
